EBV LMP1 NFkB = EBV LMP1-driven NF-kappaB luciferase reporter inhibitors, primary screen, cell-based, luminescence, single point; LMP1-induced NF-kappaB luciferase reporter cells; AID 504558, 2011; inhibition, % at 12.5 µM; 0.69% of 350,000 active; in the data active = inhibition above about 41%; inconclusive = no clear call, values can overlap the other calls;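 also: 0% = neutral control wells and 100% = reference inhibitor control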
LGR2 inh = inhibitors of bursicon-induced LGR2 CRE-luciferase signal, primary screen, cell-based, HEK293, CRE-luciferase reporter, bursicon stimulation; Drosophila bursicon receptor LGR2 (rickets); bursicon-stimulated, 4 h; inhibition, % at 9.99 µM; 0.35% of 380,000 active; AID 720647, 2013;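 active = drop in luminescence signal, shown as inhibition above about 50% in the replicate tests, limit read from the data, passing the limit was not always enough; inconclusive = probably only some replicates passing the limit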;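 also: agonist challenge used bursicon conditioned medium at about half maximal strength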
Shn3 inh set2 = reduction of Shn3 3'UTR firefly luciferase signal, primary screen, Schnurri-3 inhibitor project, cell-based, Clone20 osteoblasts, set 2; Clone20 osteoblast Shn3 3'UTR firefly luciferase, 24 h; inhibition, % at 12.5 µM; 0.52% of 360,000 active;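 active = mean inhibition of at least 75% with every replicate also reaching 75%; inconclusive = mean inhibition at least 75% but some replicate below; inactive = mean inhibition below 75%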;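 also: 0% = median of neutral control wells and 100% = pilot-screen positive control compound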
TRPM1 prom inh = inhibitors of MITF-dependent TRPM1 promoter reporter, primary screen, cell-based, SK-MEL-5, single point, luciferase; inhibition, % at 12.5 µM; 0.83% of 330,000 active; SK-MEL-5 TRPM1 promoter luciferase, 24 h;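 active = mean inhibition across replicates of 60% or more, whatever share of single replicates reaches that level; inconclusive = some that reach 60%, reason not given; inactive = mean inhibition across replicates below 60%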
PAX8 inh HTS = inhibitors of PAX8-driven TPO luciferase reporter, primary screen, RMG-I cells, single concentration | SteadyGlo, 24 h | inhibition, % at 12.6 µM | 1.2% of 360,000 active | AID 652154, 2013;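 active = mean replicate inhibition at least 60% with every replicate also reaching 60%; inconclusive = only one of the two criteria is met; inactive = mean below 60% and not all replicates reaching 60%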;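 also: luciferase light reporting Pax8 driven TPO promoter activity; plate controls were median of neutral control wells for no effect and mitoxantrone controls for full effect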
EWS-Fli inh = EWS/Fli-driven NR0B1 reporter inhibitors, primary screen, A673 cells, NR0B1 luciferase, luminescence, MLPCN library; inhibition, % at 12.6 µM; 0.67% of 350,000 active; viability-normalised;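 active = mean inhibition of at least 50% after viability correction, with every replicate also passing that limit; inconclusive = mean reaches 50% but only one of two replicates passes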;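 also: firefly luciferase signal divided by Alamar Blue viability fluorescence both relative to DMSO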
* = called active by the depositor; ? = inconclusive; . = not tested or not shown; ! = not active in a repeat. Rows were chosen to be rich in hits. Some 2.2% of all compounds tested hit in one or more screens of this group.

SMILES	EBV LMP1 NFkB	LGR2 inh	Shn3 inh set2	TRPM1 prom inh	PAX8 inh HTS	EWS-Fli inh
CC(C)C#Cc1ccc([C@H]2[C@H]3CN(S(=O)(=O)c4ccccc4)CC(=O)N3[C@H]2CO)cc1	.	-2.4	.	.	30.4	-0.9
Cc1noc(C)c1NC(=O)Nc1ccc2c(c1)CC(=O)N([C@H](C)CO)C[C@@H](C)[C@H](CN(C)Cc1ccncc1)O2	.	-6.6	.	.	10.8	-5.1
Cn1cnc(S(=O)(=O)N[C@@H]2C=C[C@@H](CC(=O)N3CCN(c4ccccc4)CC3)O[C@@H]2CO)c1	.	12.0	.	.	.	.
CCN(CC)CCCNc1nc2ccccc2c2[nH]c3ccc(OC)cc3c12	-31.8	22.2	91.7*	102.0*	99.4*	?
c1ccc(-c2sc3ccccc3c2-c2ccc(OCCN3CCCCC3)cc2)cc1	-3.3	-0.6	-0.4	-9.3	-4.3	13.1
C[C@@H]1CN([C@H](C)CO)C(=O)c2cc(C#CCN(C)C)cnc2O[C@@H]1CN(C)Cc1ccc2c(c1)OCO2	.	-6.1	.	.	.	5.3
CCCCOc1ccc(-c2cnc3ccccc3n2)cc1	16.2	70.3*	36.2	-18.0	15.1	.
C[C@H]1CN([C@@H](C)CO)S(=O)(=O)c2ccc(C#CC3CCCCC3)cc2O[C@@H]1CN(C)C	.	-4.4	.	.	.	14.0
O=C(CSc1nnc(-c2ccccc2)n1Cc1ccccc1)NNC(=O)c1ccccc1O	-5.8	5.7	15.1	-1.8	21.8	78.6*
C/C=C/c1ccc([C@@H]2[C@H](CO)N(C(=O)CC)C23CN(CCC(F)(F)F)C3)cc1	.	-4.8	.	.	5.9	5.4
CC1CCCC=CC2CC(OC(=O)CN(C)C)CC2C(O)C=CC(=O)O1 (configuration not stated)	-91.1	.	63.2	76.4*	114.8*	62.7*
CN(Cc1ccccc1)C(=O)c1ccc(Nc2nc(C(N)Cc3ccc(C(F)(F)F)cc3)cs2)nc1 (configuration not stated)	.	-0.2	25.3	.	86.6*	34.3
C[C@@H]1CN([C@H](C)CO)C(=O)c2cc(-c3cccnc3)cnc2O[C@H]1CN(C)Cc1ccc(-c2ccccc2)cc1	.	20.2	.	.	.	57.3*
C[C@@H]1CN([C@H](C)CO)C(=O)c2c(c3ccccc3n2C)-c2ccccc2CO[C@H]1CN(C)C(=O)CCN(C)C	.	-17.9	.	.	-21.1	-3.9
O=C(/C=C/c1ccc(F)cc1)NC(=S)NNC(=O)c1cnccn1	36.3	-0.4	89.3*	21.2	-6.2	24.4
CCCCCCN1C[C@@H](n2cc(-c3ccc(F)cc3)nn2)[C@H](O)C[C@@H]1c1ccc(Cl)cc1	6.8	?	?	.	89.5*	23.1
C[C@H]1CCCCO[C@H](CN(C)Cc2ccc(C(F)(F)F)cc2)[C@@H](C)CN([C@@H](C)CO)C(=O)c2cc(NS(=O)(=O)c3ccc(F)cc3)ccc2O1	.	10.9	.	.	88.8*	14.3
C[C@@H]1CN([C@@H](C)CO)S(=O)(=O)c2ccc(C#Cc3ccccc3F)cc2O[C@@H]1CN(C)C(=O)c1ccc2c(c1)OCO2	.	5.7	.	.	77.6*	17.7
Cc1ccc(S(=O)(=O)N(C)C[C@@H]2Oc3ccc(N(C)C)cc3C(=O)N([C@H](C)CO)C[C@H]2C)cc1	.	-28.8	.	.	-6.5	.
CC1(C)CC(N2CCOCC2)=CC(=[N+]2CCOCC2)C1	5.9	4.8	3.7	9.1	-3.3	4.6
C[C@@H](O)C#Cc1cnc2c(c1)C(=O)N([C@@H](C)CO)C[C@H](C)[C@H](CN(C)CC1CC1)O2	.	-14.3	.	.	.	-3.9
O=C(Nc1ccc(F)cc1)N1CCCCN2[C@@H](CO)[C@H](c3ccc(C#Cc4ccccc4)cc3)[C@@H]2C1	.	11.4	.	.	69.9*	60.5*
O=C(c1cccs1)c1ccc(-c2cccs2)s1	-14.2	61.8*	-13.3	1.0	.	.
O=C(Nc1ccc2oc(-c3cccnc3)nc2c1)c1ccc(Br)o1	7.1	17.2	0.0	9.8	.	.
Cc1noc(C)c1NC(=O)Nc1ccc2c(c1)C(=O)N([C@@H](C)CO)C[C@@H](C)[C@H](CN(C)C(=O)c1ccccc1)OCCCC[C@@H](C)O2	.	14.3	.	.	-21.4	5.0
SMILES	EBV LMP1 NFkB	LGR2 inh	Shn3 inh set2	TRPM1 prom inh	PAX8 inh HTS	EWS-Fli inh
COc1ccc(NC(=O)Nc2ccc3c(c2)C(=O)N([C@H](C)CO)C[C@H](C)[C@H](CN(C)CC2CC2)OCCCC[C@@H](C)O3)cc1	.	.	.	.	-2.3	.
C[C@H]1CN([C@@H](C)CO)C(=O)Cc2cc(NC(=O)Cc3cn(C)c4ccccc34)ccc2O[C@@H]1CN(C)S(=O)(=O)c1ccc(Cl)cc1	.	0.5	.	.	5.7	11.2
Cc1ccc(-n2ccc(=O)c(C(=O)Nc3ccc(S(=O)(=O)N4CCOCC4)cc3)n2)cc1	44.9*	-14.8	-9.3	-7.3	3.8	-5.9
C(=C\c1sc(Nc2ccccc2)n[n+]1-c1ccccc1)/c1ccccc1	-2.1	-26.8	-18.3	79.0*	18.3	-4.6
COc1cc(/C=N/NC(N)=S)ccc1OC(=O)c1ccc(C)cc1	-7.4	.	-7.9	3.5	80.8*	.
Cc1cccc(N(Cc2cc(=O)[nH]c3ccccc23)C(=O)CCl)c1	17.3	31.7	-3.0	76.3*	115.2*	61.0*
C#CCOCCOCCOCCNc1nc(N2CCN(C(=O)CCCCCCCCCCNC(=O)[C@@H](CCC(=O)O)n3cc(CCCCCN)nn3)CC2)nc(N2CCN(C(=O)CCCCCCCCCCNC(=O)[C@H]([C@@H](C)CC)n3cc(CCCCCN)nn3)CC2)n1	5.5	.	3.1	-7.3	.	.
COc1cccc(/C=N/NC(=S)Nc2cccc(S(=O)(=O)N(C)C)c2)c1	-0.7	-14.9	7.2	-6.8	-16.8	-3.9
O=C(C[C@H]1CC[C@H](NC(=O)CCN2CCCCC2)[C@H](CO)O1)Nc1nccs1	.	11.8	.	.	-8.4	0.6
O=C(CN1C(=O)c2ccccc2S1(=O)=O)NCc1ccccc1Cl	-0.4	6.7	3.9	-1.3	-4.3	-2.3
CCN1/C(=C/c2ccc3cc(C)ccc3[n+]2CC)Sc2ccc3sccc3c21	20.9	.	93.0*	100.1*	.	.
CCOC(=O)N1CCC(NC(=O)C2CCCN(Cc3nc(-c4cccc(C)c4)oc3C)C2)CC1 (configuration not stated)	19.1	-5.6	86.0*	72.3*	34.8	.
COc1ccc(N2N=NN(C(C)C)C2=C(Cl)c2nnnn2-c2ccc(OC)cc2)cc1	85.0*	-22.9	-20.4	37.0	.	-18.1
O=C(NC1CCCC1)c1noc2c1CCCCC2	41.8*	.	-60.1	-33.7	.	.
O=C(CCl)Nc1ccc(S(=O)(=O)NC2=NCCCCC2)cc1	-31.5	-21.1	-22.1	21.4	17.1	10.9
